{
  "source": "PubChem BioAssay AID1578",
  "about": "(Sanford-Burnham Center for Chemical Genomics, 2009)",
  "note": "Out of some 290,000 compounds screened, about 3,000 (1%) were called active. The list comes from a sample in which actives are over-represented; it also holds similar structures and randomly drawn compounds. Values without a mark were called inactive. No stated cut-off is given here; in the data, active means inhibition mostly above about 36% (no sharp cut-off); inactive means mostly below about 34%.",
  "data": [
    {"assay": "inhibition of NOD1-driven NF-kB reporter – cell-based, luminescence, uHTS, primary screen (AID 1578);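 further: HEK-293T reporter cells stimulated with the NOD1 agonist gamma-tri-DAP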", "settings": "NOD1-driven NF-kB luciferase reporter cells, at 4 µM, stronger effect = higher value", "values": [
      {"smiles": "Cc1ccccc1Oc1nc2ccccn2c(=O)c1/C=C(\\C#N)C(=O)Nc1c(C)n(C)n(-c2ccccc2)c1=O", "inhibition": "-32.9%"},
      {"smiles": "COc1ccc(NC(=O)CCN2C(=O)c3cccc([N+](=O)[O-])c3C2=O)cc1", "inhibition": "-11.3%"},
      {"smiles": "CC(=O)Nc1ccc(NC(=O)/C=C/c2cccc(C(F)(F)F)c2)cc1", "inhibition": "-14.7%"},
      {"smiles": "O=C(NCCc1ccccc1)C(=O)N/N=C/c1ccccc1C(F)(F)F", "inhibition": "-5.8%"},
      {"smiles": "Cc1ccccc1NC(=O)CC1c2ccccc2CC(C)(C)N1C", "note": "(stereo not drawn)", "inhibition": "-25.6%"},
      {"smiles": "CC(=O)OC1C2CCC1C([N+]1(C)CCCCC1)CC2", "note": "(stereo not drawn)", "inhibition": "-31.7%"},
      {"smiles": "COc1ccc(NC(=O)Cn2c3ccc(OC)cc3c3nc4n(c(=O)c32)CCS4)cc1", "inhibition": "-15.9%"},
      {"smiles": "Fc1ccccc1Cn1cnc(NC(=S)NCCc2ccccc2)n1", "inhibition": "47.4% (active)"},
      {"smiles": "O=C(COc1ccc(Cl)cc1)N1CCN(C(=O)c2ccccc2F)CC1", "inhibition": "27.3%"},
      {"smiles": "CCOc1cccc2sc(N(CCN(C)C)C(=O)CCS(=O)(=O)c3ccccc3)nc12", "inhibition": "-29%"},
      {"smiles": "O=C(OCCN1CCCCC1)c1ccc(Cl)cc1", "inhibition": "-7.2%"},
      {"smiles": "CC(=O)c1c2c3c(c(Br)ccc3n(C)c1=O)C(=O)c1ccccc1-2", "inhibition": "-3.8%"},
      {"smiles": "CCCCn1c(NC(=O)CC)c(C#N)c2nc3ccccc3nc21", "inhibition": "-7.1%"},
      {"smiles": "O=C(Nc1ccc(N2CCCCC2)cc1)c1ccccn1", "inhibition": "89.3% (active)"},
      {"smiles": "CCCCN(C)C(=O)C1CCC(CNS(=O)(=O)c2ccc3c(c2)CC(C)N3C(C)=O)CC1", "note": "(stereo not drawn)", "inhibition": "-1.6%"},
      {"smiles": "O=C1CCC(C(=O)Nc2ccccc2)N1", "note": "(stereo not drawn)", "inhibition": "-23%"},
      {"smiles": "COc1cccc(/C=N/N(C)C2=NS(=O)(=O)c3ccccc32)c1O", "inhibition": "-15.4%"},
      {"smiles": "COc1cccc(/C=C2\\SC(=S)N(CCCC(=O)N3CCCCC3)C2=O)c1", "inhibition": "0%"},
      {"smiles": "CCCCNc1c([N+](=O)[O-])c(=O)n(C)c2ccccc12", "inhibition": "-21.6%"},
      {"smiles": "COCCNC(=O)Cn1ccc2cc(S(=O)(=O)N3CCCCCC3)ccc21", "inhibition": "-9.2%"},
      {"smiles": "CCCC(=O)NCC(c1cccs1)S(=O)(=O)c1ccc(Cl)cc1", "note": "(stereo not drawn)", "inhibition": "-18%"},
      {"smiles": "Cc1ccc(C(=O)Nc2ccc(Br)c(C(F)(F)F)c2)cc1", "inhibition": "-51.3%"},
      {"smiles": "Cc1cc(Sc2nnc(N)s2)c2ccccc2n1", "inhibition": "53.2% (active)"},
      {"smiles": "Cc1ccc2nc(-c3ccccc3)cn2c1", "inhibition": "18%"},
      {"smiles": "COc1ccc(CNC(=O)CC(C)CC2=NS(=O)(=O)c3ccccc3N2)cc1", "note": "(stereo not drawn)", "inhibition": "-5.1%"},
      {"smiles": "Cc1occc1C(=O)Nc1ccc2ccccc2c1", "inhibition": "-121%"},
      {"smiles": "O=C(NNS(=O)(=O)c1ccccc1)C1CC(c2cccnc2)=NO1", "note": "(stereo not drawn)", "inhibition": "-32.5%"},
      {"smiles": "CC(C)=C(C#N)c1nc2ccccc2s1", "inhibition": "-26.3%"},
      {"smiles": "CN(C)S(=O)(=O)c1cccc(NC(=O)c2cnccn2)c1", "inhibition": "-27.8%"},
      {"smiles": "OCCN1CCN(Cc2cc(Cl)c3cccnc3c2O)CC1", "inhibition": "26.4%"},
      {"smiles": "Cc1cc(=O)oc2cc(OCC(=O)NC(Cc3c[nH]c4ccc(O)cc34)C(=O)O)c(Cl)cc12", "note": "(stereo not drawn)", "inhibition": "-16.2%"},
      {"smiles": "COc1ccc(CNC(=O)CSc2nc3ccc(C)cc3[nH]2)cc1OC", "inhibition": "0.6%"},
      {"smiles": "Cc1ccc(-c2nn(CC(=O)NCc3cc(-c4nn(C)c(=O)c5ccccc45)ccc3C)c(=O)c3ccccc23)cc1", "inhibition": "93.8% (active)"},
      {"smiles": "O=C(Nc1nc(-c2ccccn2)cs1)c1ccc(Br)s1", "inhibition": "32.1%"},
      {"smiles": "COc1ccccc1CNC(=O)Cn1nnnc1CN(C)C(C)C", "inhibition": "-103%"},
      {"smiles": "O=C(Nc1ccccc1)Nc1nc(-c2ccccc2)cs1", "inhibition": "-13.8%"},
      {"smiles": "O=C(NC(=S)N(CCc1ccccc1)CCc1ccccc1)c1ccco1", "inhibition": "97.6% (active)"},
      {"smiles": "C=CCn1c(SCCCc2ccccc2)nc2c1c(=O)[nH]c(=O)n2C", "inhibition": "-1.2%"},
      {"smiles": "CCCC(=O)C1=C(O)C(C(=O)OC)C(C)(C)CC1=Nc1cccc2ccccc12", "note": "(stereo not drawn)", "inhibition": "53.5% (active)"},
      {"smiles": "COCCCn1c(SCC(=O)Nc2ccc(C(C)=O)cc2)nc2ccccc2c1=O", "inhibition": "-25.3%"},
      {"smiles": "C=C1CCC[C@]2(C)C[C@H]3OC(=O)C(CN(C)CC(OC)OC)[C@H]3CC12", "note": "(stereo partly drawn)", "inhibition": "-4.9%"},
      {"smiles": "CC(O)c1nc2ccccc2n1CC(=O)N1CCN(c2ccccc2)CC1", "note": "(stereo not drawn)", "inhibition": "-27.8%"},
      {"smiles": "Nc1cc(N)nc(SCC(=O)Nc2ccccc2)n1", "inhibition": "17.4%"},
      {"smiles": "CCOc1ccc(NC(=O)CCSc2nnc(C)s2)cc1", "inhibition": "7.9%"},
      {"smiles": "C(=N\\Nc1nc2ccccc2[nH]1)/c1ccccn1", "inhibition": "59.4% (active)"},
      {"smiles": "N#C/C(=C\\c1ccc(F)c(Cl)c1)S(=O)(=O)c1ccccn1", "inhibition": "0.3%"},
      {"smiles": "Cc1ccc2[nH]c3c(c2c1)CCCC3C(N)=O", "note": "(stereo not drawn)", "inhibition": "-44.3%"},
      {"smiles": "CCC(=O)c1ccc(Oc2ccc(C(=O)c3ccc(C)cc3)cc2[N+](=O)[O-])cc1", "inhibition": "40.1%"},
      {"smiles": "Cc1sc(NC(=O)CSc2nc(O)cc(=O)[nH]2)nc1-c1ccccc1", "inhibition": "-24.3%"},
      {"smiles": "COc1ccc(C(=O)Nc2ccc(N3CCCCC3)cc2)cc1Br", "inhibition": "-49%"},
      {"smiles": "O=C(CCC(=O)Nc1nnc(C2CCCCC2)s1)NCc1ccc(F)cc1", "inhibition": "-10.8%"},
      {"smiles": "CC1CC(NC(=O)c2ncn[nH]2)CC(C)(C)C1", "note": "(stereo not drawn)", "inhibition": "84.5% (active)"},
      {"smiles": "O=C(COC(=O)c1sc2cc(Cl)ccc2c1Cl)Nc1ncc(Cl)cc1Cl", "inhibition": "-10.9%"},
      {"smiles": "O=C(NC1CCCC1)c1ccc(Cl)c(S(=O)(=O)N2CCCCC2)c1", "inhibition": "10.6%"},
      {"smiles": "CCOC(=O)CNC(=O)CSc1nnc(NC(=O)c2ccc3c(c2)OCO3)s1", "inhibition": "-31.4%"},
      {"smiles": "CC(C)CC(=O)Nc1ncc([N+](=O)[O-])s1", "inhibition": "3.6%"},
      {"smiles": "Cc1ccc(S(=O)(=O)N2CCOCC2)cc1C(=O)Nc1c(C)n(C)n(-c2ccccc2)c1=O", "inhibition": "-23.2%"},
      {"smiles": "O=C(/C=C/c1ccccc1)NC(=S)Nc1ccc(N2CCOCC2)cc1", "inhibition": "-25.8%"},
      {"smiles": "COc1cccc(C2CC(c3cccs3)=NN2S(C)(=O)=O)c1OC", "note": "(stereo not drawn)", "inhibition": "-30.3%"},
      {"smiles": "C=CCN1C(=O)C(CC(=O)O)SC1=Nc1ccc(C)cc1", "note": "(stereo not drawn)", "inhibition": "-23.8%"},
      {"smiles": "COc1ccc(C)cc1NC(=O)CSc1nnc(COc2ccc(C)cc2)n1Cc1ccco1", "inhibition": "28.5%"},
      {"smiles": "N#CC1=C(SCC(=O)NC2CC2)NC(=O)C(C#N)C12CCCCC2", "note": "(stereo not drawn)", "inhibition": "15.7%"},
      {"smiles": "N#C/C(=C(/O)c1ccc(Cl)cc1)c1nc2ccccc2[nH]1", "inhibition": "3.5%"},
      {"smiles": "CCCCc1oc2ccccc2c1C(=O)c1cc(I)c(OCCN(CC)CC)c(I)c1", "inhibition": "-7.6%"},
      {"smiles": "COc1ccc(C(CCN(Cc2ccc(OC)c(OC)c2)C(C)=O)C(C)C)cc1", "note": "(stereo not drawn)", "inhibition": "-0.7%"},
      {"smiles": "COCCn1c(C)cc(C2=NNC(=Nc3ccccc3F)SC2)c1C", "inhibition": "65.1% (active)"},
      {"smiles": "COc1ccc(NC(=O)CSc2nc(N)c(NC(=O)c3cccs3)c(=O)[nH]2)cc1", "inhibition": "-4.6%"},
      {"smiles": "O=[N+]([O-])c1cc(Cl)cc(/C=N/Nc2nc3ccccc3s2)c1O", "inhibition": "1.6%"},
      {"smiles": "COc1ccc(-c2oc(NC(C)=O)c(C#N)c2-c2ccc(OC)cc2)cc1", "inhibition": "11.7%"},
      {"smiles": "O=S(=O)(c1ccc(F)cc1)N1CCN(CC(O)COc2ccccc2F)CC1", "note": "(stereo not drawn)", "inhibition": "-0.6%"},
      {"smiles": "Cc1cc(C)c2cc(CN(CCO)Cc3nnnn3Cc3ccccc3)c(=O)[nH]c2c1", "inhibition": "-12.5%"},
      {"smiles": "CCOC(=O)c1c(C)[nH]c(C(=O)OC/C(O)=C(\\C#N)c2nc3ccccc3[nH]2)c1C", "inhibition": "-26.6%"},
      {"smiles": "COC(=O)C1CN(C(=O)COc2ccccc2)c2ccccc2O1", "note": "(stereo not drawn)", "inhibition": "15.9%"},
      {"smiles": "CC1(C)CC(N2CCN(c3ccccc3)CC2)=CC(=[N+]2CCCC2)C1", "inhibition": "55%"},
      {"smiles": "COc1ccc(N=CC2=C(O)c3ccccc3C2=O)cc1", "inhibition": "52.5%"},
      {"smiles": "COc1cc(O)c(C(=O)/C=C/c2ccccc2)c(OC)c1", "inhibition": "1.3%"},
      {"smiles": "Cc1cccc(/C=N/Nc2ccc3ccccc3n2)c1", "inhibition": "63.5% (active)"},
      {"smiles": "Cc1cc(C)nc(N/N=C/c2ccccc2OCc2ccccc2)n1", "inhibition": "-24.5%"},
      {"smiles": "CCN1CCCC1CNC(=O)C(=O)NC", "note": "(stereo not drawn)", "inhibition": "-17.4%"},
      {"smiles": "COc1ccc(-c2nsc3c(N4CCCC4)ncnc23)cc1", "inhibition": "37.5%"},
      {"smiles": "CS(=O)(=O)Nc1nc2ccccc2[nH]1", "inhibition": "-0.8%"},
      {"smiles": "CC(C)C[C@H](NC(=O)N1CCn2c1nc1ccccc12)C(=O)N[C@@H](C(=O)O)c1ccccc1", "inhibition": "-6%"},
      {"smiles": "Cc1oc(-c2ccc3c(c2)OCCO3)cc1C(=O)NCC(=O)O", "inhibition": "-22.5%"},
      {"smiles": "O=C(NCc1ccccn1)c1nc(Cn2cc([N+](=O)[O-])cn2)no1", "inhibition": "-23.2%"},
      {"smiles": "COc1ccc(NC(=S)c2ccncc2)cc1", "inhibition": "-9.9%"},
      {"smiles": "CCN1C(=NCC(C)C)N[C@@H](c2cccc(C(F)(F)F)c2)C(C(=O)OC)=C1C", "inhibition": "-18.8%"},
      {"smiles": "Cc1oc(-c2ccccc2Cl)nc1CSCC(=O)O", "inhibition": "-4.9%"},
      {"smiles": "O=C(CNS(=O)(=O)c1ccc(Br)cc1)Nc1ccc2c(c1)OCCO2", "inhibition": "-27.7%"},
      {"smiles": "c1ccc(-n2ncc3c(N4CCC5(CC4)OCCO5)ncnc32)cc1", "inhibition": "-67%"},
      {"smiles": "Cc1cccc2sc(NC(=O)CSc3cn[nH]n3)nc12", "inhibition": "19%"},
      {"smiles": "CNC(=S)N/N=C/c1cn(Cc2ccc(F)cc2)c2ccccc12", "inhibition": "-6.2%"},
      {"smiles": "COc1ccc(/C=N/NC(=O)c2cc(C(C)(C)C)[nH]n2)cc1COc1ccc(F)cc1F", "inhibition": "44.1% (active)"},
      {"smiles": "CC1CCN(C(=O)C2CCN(S(=O)(=O)c3ccc(-n4cnnn4)cc3)CC2)CC1", "inhibition": "-10.6%"}
    ]}
  ]
}
